Hit rate of the full screen: of about 39,000 compounds, about 1,500 (3.8%) were called active. The list comes from a sample in which actives are over-represented; it also holds similar structures and randomly drawn compounds.

In this experiment the test system is HSkMC (human skeletal muscle cells). Briefly: cytotoxicity call (relative viability < 0.9). The conditions noted are these: 10 µM.
On to `Cc1noc(C)c1NC(=O)N(C)C[C@H]1Oc2ccc(NC(=O)CCN3CCOCC3)cc2CC(=O)N([C@H](C)CO)C[C@@H]1C`, for which the cytotoxicity call was “inactive”. In the case of `Cc1ccc(-c2csc(-c3ccc(CN)cc3)n2)cc1`, the cytotoxicity call was “active”. In the case of `CCCN(C)C[C@@H]1OCCCC[C@H](C)Oc2ccc(NC(=O)Nc3ccc(C(F)(F)F)cc3)cc2C(=O)N([C@@H](C)CO)C[C@@H]1C` it was “active”. For `C[C@H]1CN([C@@H](C)CO)C(=O)c2cccc(NC(=O)c3nc4ccccc4s3)c2O[C@@H]1CN(C)Cc1ccc(C(F)(F)F)cc1` the value was “active”; for `C[C@@H]1CCCCO[C@H](CN(C)C(=O)Nc2cccc3ccccc23)[C@@H](C)CN([C@@H](C)CO)C(=O)c2cc(NC(=O)c3ccncc3)ccc2O1`, “active”.

For the compound `C[C@H](CO)N1C[C@H](C)[C@@H](CN(C)S(=O)(=O)c2ccc(Cl)cc2)Oc2ccc(NC(=O)Nc3ccc(C(F)(F)F)cc3)cc2CC1=O`, the cytotoxicity call is “inactive”. For `C[C@@H]1CN([C@H](C)CO)C(=O)c2cc(NS(=O)(=O)c3ccc(F)cc3)ccc2O[C@H]1CN(C)Cc1ccc(Oc2ccccc2)cc1`, the cytotoxicity call is “inactive”. In the case of `[N-]=[N+]=N[C@]1(CO)O[C@@H](n2ccc(N)nc2=O)[C@H](O)[C@@H]1O` it was “inactive”.

Regarding `COc1ccc(NC(=O)Nc2ccc3c(c2)C(=O)N([C@H](C)CO)C[C@H](C)[C@H](CN(C)S(=O)(=O)c2ccccc2)OCCCC[C@H](C)O3)cc1`, the cytotoxicity call was “inactive”. Consider `C[C@H](CO)N1C[C@H](C)[C@H](CN(C)Cc2ccc(C(F)(F)F)cc2)Oc2ccc(NC(=O)Nc3ccc(F)cc3)cc2C1=O`, for which the cytotoxicity call was “inactive”. In the case of `O=C(C[C@@H]1CC[C@@H](NC(=O)c2cnccn2)[C@H](CO)O1)NCc1ccccc1F` it was “inactive”; in that of `Cc1noc(C)c1S(=O)(=O)Nc1cccc2c1O[C@@H](CN(C)S(=O)(=O)c1ccc(Cl)cc1)[C@@H](C)CN([C@H](C)CO)C2=O`, “inactive”; in that of `C[C@@H]1CN([C@H](C)CO)C(=O)c2cccc(NC(=O)c3ccc(-c4nccs4)cc3)c2O[C@@H]1CN(C)C(=O)Nc1ccc(C(F)(F)F)cc1`, “active”. For `O=C(NC1CCCCCCC1)c1ccccc1-c1ccccc1` the value was “inactive”.

Turning to `Cn1c(N)c(C(=O)c2ccco2)c(=O)n(C)c1=O`, the cytotoxicity call is “inactive”. In the case of `Cc1ccc(S(=O)(=O)Nc2ccc3c(c2)C(=O)N([C@H](C)CO)C[C@H](C)[C@@H](CN(C)C(=O)CCC(F)(F)F)OCCCC[C@H](C)O3)cc1` it was “inactive”; in that of `Cc1noc(C)c1S(=O)(=O)N(C)C[C@H]1Oc2ccc(N(C)C)cc2CC(=O)N([C@@H](C)CO)C[C@H]1C`, “inactive”.

With `CN(C)CCCCNC(=O)[C@H]1C[C@H]2C(=O)N3CCC[C@H]3C(=O)N2[C@H]1c1cccc(OCCO)c1`, the cytotoxicity call is “inactive”. With `COc1ccc(S(=O)(=O)Nc2ccc3c(c2)C(=O)N([C@@H](C)CO)C[C@@H](C)[C@@H](CN(C)Cc2ccc(C(F)(F)F)cc2)OCCCC[C@H](C)O3)cc1`, the cytotoxicity call was “inactive”. For `C[C@@H]1CN([C@@H](C)CO)C(=O)c2cccc(NS(C)(=O)=O)c2O[C@@H]1CN(C)Cc1ccc2c(c1)OCO2` the value was “inactive”; for `C[C@@H]1CN([C@@H](C)CO)C(=O)Cc2cc(NC(=O)Nc3ccc(F)cc3)ccc2O[C@H]1CN(C)Cc1ccc(C(F)(F)F)cc1`, “inactive”. In the case of `COc1ccc2c3c(n(c2c1)C)[C@H](CO)N(C[C@]13CN(C1)S(=O)(=O)c1cn(cn1)C)C(=O)Nc1ccc(cc1)F` it was “inactive”; in that of `C[C@H](CO)N1C[C@H](C)[C@@H](CN(C)C(=O)Cc2ccncc2)Oc2ncc(C#CC3(O)CCCC3)cc2C1=O`, “inactive”.

On to `C[C@H](CO)N1C[C@H](C)[C@H](CN(C)CC2CCCCC2)OCCCC[C@H](C)Oc2ccc(NC(=O)Nc3ccc(C(F)(F)F)cc3)cc2C1=O`, for which the cytotoxicity call is “active”. For `O=C(C[C@@H]1CC[C@H]2[C@@H](COC[C@@H](O)CN2C(=O)Nc2cccc(F)c2)O1)NCCCN1CCOCC1` the value was “inactive”; for `C[C@H](CO)N1C[C@H](C)[C@H](CN(C)S(=O)(=O)c2ccc(Cl)cc2)Oc2ccc(NC(=O)CCCN(C)C)cc2CC1=O`, “inactive”; for `C[C@@H]1CN([C@H](C)CO)C(=O)Cc2cc(NC(=O)Cn3cnnn3)ccc2O[C@H]1CN(C)S(=O)(=O)c1cccs1`, “inactive”.

In the case of `O=C(N[C@H]1CC=CC[C@H](CC(=O)N(CCO)Cc2ccccc2)C(=O)N[C@@H](Cc2ccccc2)COC1=O)OCC1c2ccccc2-c2ccccc21`, the cytotoxicity call was “active”. In the case of `C[C@@H]1CN([C@@H](C)CO)C(=O)c2cc(NC(=O)Cc3cn(C)c4ccccc34)ccc2O[C@@H]1CN(C)C(=O)Nc1cccc2ccccc12` it was “active”. In the case of `C[C@@H]1CN([C@H](C)CO)C(=O)c2cc(NC(=O)Cc3cn(C)c4ccccc34)ccc2O[C@@H]1CN(C)Cc1ccc(C(F)(F)F)cc1` it was “active”; in that of `COc1ccc(NC(=O)Nc2ccc3c(c2)C(=O)N([C@@H](C)CO)C[C@H](C)[C@H](CN(C)Cc2ccc4c(c2)OCO4)OCCCC[C@@H](C)O3)cc1`, “inactive”.

Regarding `C[C@@H]1CN([C@@H](C)CO)C(=O)c2cccc(NC(=O)c3ccc(-c4nccs4)cc3)c2O[C@@H]1CN(C)C(=O)Nc1ccc(C(F)(F)F)cc1`, the cytotoxicity call is “inactive”. In the case of `C[C@H]1CN([C@@H](C)CO)C(=O)Cc2cc(N(C)C)ccc2O[C@@H]1CN(C)S(=O)(=O)c1ccc(F)cc1` it was “inactive”; in that of `CC(C)NC(=O)[C@@H](N)c1ccccc1`, “inactive”. `COc1ccc(CN(C)C[C@H]2OCCCC[C@H](C)Oc3ccc(NS(=O)(=O)c4ccc(OC)cc4)cc3C(=O)N([C@H](C)CO)C[C@H]2C)cc1`: the cytotoxicity call was “inactive”. As for `COc1ccc(S(=O)(=O)N(C)C[C@@H]2OCCCC[C@H](C)Oc3ccc(NC(=O)Nc4ccc(C(F)(F)F)cc4)cc3C(=O)N([C@H](C)CO)C[C@@H]2C)cc1`, the cytotoxicity call is “inactive”. For `CCCCCCCCCCCCCCCC(=O)OCC(NC(=O)C(Cl)Cl)C(O)c1ccc([N+](=O)[O-])cc1` (stereo not drawn) the value was “inactive”; for `COc1ccc2cc(C(C)C(=O)O)ccc2c1` (stereo not drawn), “inactive”; for `C[C@@H]1CCCCO[C@H](CN(C)Cc2ccc(C(F)(F)F)cc2)[C@H](C)CN([C@@H](C)CO)C(=O)c2cc(NC(=O)Nc3ccc(C(F)(F)F)cc3)ccc2O1`, “active”.

As for `C[C@H](CO)N1C[C@H](C)[C@@H](CN(C)C(=O)Nc2cccc3ccccc23)Oc2c(NC(=O)c3nc4ccccc4s3)cccc2C1=O`, the cytotoxicity call was “active”. For `COc1cc2ncnc(Nc3ccc(F)c(Cl)c3)c2cc1OCCCN1CCOCC1` the value was “inactive”; for `Cc1c(CN2CCC(Nc3ncnc4sc(CC(F)(F)F)cc34)CC2)ccc2c1cc(C#N)n2Cc1cn[nH]c1`, “active”; for `C[C@@H]1CCCCO[C@@H](CN(C)CC2CCCCC2)[C@@H](C)CN([C@H](C)CO)C(=O)c2cc(NC(=O)Nc3ccc(C(F)(F)F)cc3)ccc2O1`, “active”. In the case of `C[C@H](CO)N1C[C@H](C)[C@H](CN(C)Cc2ccc(-c3ccccc3)cc2)Oc2c(NC(=O)Nc3ccccc3)cccc2C1=O` it was “inactive”. For `CC[C@@H](CO)NC(=O)c1ccc(N)cc1` the value was “inactive”.

On to `C[C@H](CO)N1C[C@H](C)[C@@H](CN(C)C(=O)c2cc(Cl)cc(Cl)c2)OCc2ccccc2-c2c(n(C)c3ccccc23)C1=O`, for which the cytotoxicity call is “active”. In the case of `C[C@@H]1CN([C@H](C)CO)C(=O)c2cc(NS(=O)(=O)c3cccs3)ccc2O[C@@H]1CN(C)Cc1ccc(-c2ccccc2)cc1` it was “active”. Regarding `COc1ccc(S(=O)(=O)N(C)C[C@@H]2OCCCC[C@H](C)Oc3ccc(NS(=O)(=O)c4cn(C)cn4)cc3C(=O)N([C@H](C)CO)C[C@@H]2C)cc1`, the cytotoxicity call was “inactive”. `NCc1ccc(C(=O)O)cc1`: the cytotoxicity call is “inactive”. For `CC[C@@H]1OC(=O)[C@H](C)[C@@H](O[C@H]2C[C@@](C)(OC)[C@@H](O)[C@H](C)O2)[C@H](C)[C@@H](O[C@@H]2O[C@H](C)C[C@H](N(C)C)[C@H]2O)[C@](C)(O)C[C@@H](C)/C(=N\OCOCCOC)[C@H](C)[C@@H](O)[C@]1(C)O` the value was “inactive”. For `COc1ccc(S(=O)(=O)Nc2cccc3c2O[C@@H](CN(C)Cc2ccncc2)[C@H](C)CN([C@@H](C)CO)C3=O)cc1` the value was “inactive”. Take `C[C@H](CO)N1C[C@H](C)[C@H](CN(C)Cc2ccc(Cl)c(Cl)c2)OCc2ccccc2-c2c(n(C)c3ccccc23)C1=O`: the cytotoxicity call was “inactive”. In the case of `O=C(NCc1nc2ccccc2[nH]1)C1=C[C@@H](c2ccc(Br)cc2)C[C@@H](OCc2ccc(CO)cc2)O1` it was “inactive”; in that of `COC(=O)C1=C(C)NC(C)=C(C(=O)OCCN2CCN(C(c3ccccc3)c3ccccc3)CC2)C1c1cccc([N+](=O)[O-])c1` (stereo not drawn), “inactive”; in that of `C[C@@H]1CCCCO[C@@H](CN(C)Cc2ccc(Cl)c(Cl)c2)[C@@H](C)CN([C@@H](C)CO)C(=O)c2cc(NC(=O)c3ccccc3)ccc2O1`, “inactive”.

On to `C/C=C/C(=O)N1CCC=CC1=O`, for which the cytotoxicity call is “inactive”. Take `C[C@H]1CN([C@@H](C)CO)C(=O)c2cccc(NC(=O)Nc3cccc4ccccc34)c2O[C@@H]1CN(C)S(=O)(=O)c1ccc(Cl)cc1`: the cytotoxicity call is “inactive”. For `C[C@@H]1CCCCO[C@@H](CN(C)Cc2ccc(Cl)c(Cl)c2)[C@@H](C)CN([C@H](C)CO)C(=O)c2cc(NC(=O)CCCN(C)C)ccc2O1` the value was “inactive”.

These data come from the antibiotic and cytotoxicity screens of Wong et al. (2023).
